Records with an inconclusive call do not appear. Active and inactive are the calls of the source. Calls come from the whole dose curve; as a rule, active = well fitted inhibition curve with a large enough effect; inconclusive = small, poorly fitted or top-dose-only effect, or another doubt; inactive = no such curve, though single readings can be large or run the other way.

Sequence of Neuropeptide S receptor (Homo sapiens) (Q6W5P4 whole entry, looked up): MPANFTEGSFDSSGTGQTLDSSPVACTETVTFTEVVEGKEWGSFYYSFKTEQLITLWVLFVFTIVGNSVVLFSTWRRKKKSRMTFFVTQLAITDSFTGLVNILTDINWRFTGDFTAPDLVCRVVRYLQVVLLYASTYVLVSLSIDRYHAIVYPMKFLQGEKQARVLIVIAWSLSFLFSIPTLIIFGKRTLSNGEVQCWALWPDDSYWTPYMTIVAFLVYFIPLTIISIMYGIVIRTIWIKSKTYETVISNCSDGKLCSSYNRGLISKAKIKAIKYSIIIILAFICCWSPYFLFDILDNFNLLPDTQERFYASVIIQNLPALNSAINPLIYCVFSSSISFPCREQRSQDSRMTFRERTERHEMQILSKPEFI

This assay deals with Neuropeptide S receptor (Homo sapiens) (UniProt Q6W5P4). The assay can be described thus: Confirmation Concentration-Response Assay for Antagonists of the Neuropeptide S Receptor: Robust Characterization of Calcium Signal Transduction. Conditions: CHO-NPSR cells, NPS-induced calcium fluorescence (FDSS). An excerpt:
NIH Chemical Genomics Center [NCGC] NIH Molecular Libraries Probe Production centers Network [MLPCN] MLPCN Grant: X01-DA026210-01 Assay Submitter (PI): Heilig, Markus Alexander NCGC Assay Overview: Neuropeptide S receptor (NPSR), previously known as GPR154, is a recently de-orphanized G protein coupled receptor. Its endogenous ligand is the 20 amino acids peptide Neuropeptide S (NPS). […] NPS and its receptor are found in various tissues. Specifically they are highly expressed in brain areas that have been implicated in modulation of arousal, stress and anxiety. Central administration of NPS in mice produces an unusual profile of activity by inducing wakefulness and arousal, while at the same time suppressing anxiety. Therefore, NPSR may represent a novel drug target for the treatment of sleep and anxiety disorders. To identify NPSR antagonists, we developed a cell-based assay with transfected NPS receptor. NPS can stimulate the production of cAMP as well as release intracellular calcium in Chinese hamster ovary cells stably expressing NPS receptor. This change in intracellular calcium can be detected using a calcium indicator dye on a calcium imaging plate reader system (FDSS). This particular assay uses a high density of sampling across concentration-response space to establish more confidence estimates of potency.
NCGC Assay Protocol Summary: A Chinese hamster ovary (CHO) cell line stably expressing the NPS receptor (CHO-NPSR) was obtained from Dr. Heilig lab at NIAAA and maintained in F-12 Kaighn's media (Invitrogen, Carlsbad, CA, 21127) supplemented with 10 % FBS, 100 units/ml penicillin, 100 ug/ml streptomycin and 250 ug/ml geneticin at 37C, 5% CO2 in a humidified atmosphere. Before the assay, aliquots of cells were frozen and stored at -135C. The assay was performed on a FDSS-7000 kinetic plate reader in 1536-well format. For both agonist (1-220s) and antagonist (221-400s) phases, the maximums of kinetic fluorescence responses were converted separately into text files using the instrument's software data export utility. Data for agonist response were normalized to the controls for basal activity (DMSO only) and 100% activation (NPS). […] AC50 values were determined from concentration-response data modeled with the standard Hill equation. NPS 1536-well FDSS assay protocol: (1) Frozen CHO-NPSR cells were thaw, washed once with fresh media and resuspended in F-12 Kaighn's media supplemented with 10 % FBS, 100 units/ml penicillin and 100 ug/ml streptomycin. Cells were plated at 3 ul/well (1200 cells) to black, clear-bottom, tissue-culture treated 1536-well plates, and then cultured at 37C, 5 % CO2 for 16 to 30 hours. (2) Add 3 ul of calcium dye (from High Performance PBX Calcium Assay Kit, BD Biosciences). The calcium dye was prepared according to the manufactory's instruction. (3) Incubation at 37C, 5 % CO2 for 60 to 120 min. (4) Load plates to FDSS-7000. The following steps were performed on FDSS-7000. (5) Record fluorescent background (Ex 480 nm, Em 520-560 nm) for 10 s. (6) Add 23 nl/well of compound in DMSO solution. The final titration for each compound was between 0.6 nM and 46 uM. Record agonist response for 210 s. (7) Add 2 ul of stimulation reagent (1X HBSS buffer, 0.1% BSA, 60 nM NPS). Record antagonist response for 140 s. Keywords: MLSMR, MLPCN, NIH Roadmap, qHTS, NCGC, NPS, Neuropeptide S Antagonists
With `Cc1c(P(=S)(c2ccccc2)c2ccccc2)[n+]2ccccc2n1C`, the Potency is 50.4 nM (active).

Regarding `Cc1c(P(=S)(c2ccccc2)c2ccccc2)[n+]2ccccc2n1CCCCCc1ccccc1`, the Potency was 12.7 nM (active).

For `Cc1c(P(=S)(c2ccccc2)c2ccccc2)[n+]2ccccc2n1Cc1ccccc1`, the Potency is 31.8 nM (active).

As to `Cc1c(P(=S)(c2ccccc2)c2ccccc2)c2ccccc2n1C`, the Potency was 2830 nM (active).

As to `Cc1nc2ccccn2c1P(=S)(c1ccccc1)c1ccccc1`, the Potency is 1000 nM (active).

Turning to `Cc1c(P(=S)(c2ccccc2)c2ccccc2)[n+]2ccccc2n1CCCCc1ccccc1`, the Potency was 1.1 nM (active).

`Cc1c(P(=S)(c2ccccc2)c2ccccc2)[n+]2ccccc2n1CCc1ccccc1`: the Potency was 71.2 nM (active).

As to `S=P(c1ccccc1)(c1ccccc1)c1cnc2ccccn12`, the Potency was 4000 nM (active).

On to `C[n+]1cc(P(=S)(c2ccccc2)c2ccccc2)n2ccccc21`, for which the Potency was 2520 nM (active).

As for `Cc1c(P(=S)(c2ccccc2)c2ccccc2)[n+]2ccccc2n1CCCc1ccccc1`, the Potency was 2 nM (active).

With `Cc1c(P(=S)(c2ccccc2)c2ccccc2)[n+]2ccccc2n1C/C=C/c1ccccc1`, the Potency is 0.938 nM (active).

Source of the values: PubChem BioAssay AID434931 (National Center for Advancing Translational Sciences (NCATS), 2010).
